Among the data in the supplement of paper PMC6763611 are growth inhibition values, retold here.

For one test, the system named is Plasmodium falciparum NF54. Description: growth inhibition relative to untreated control; higher = more inhibition. Particulars: 5 µM; MM + chorismate end-products (CM screening medium); 72 h. The gist of the method: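 In dark 96-well half-area plates, each well held 100 μL of P. falciparum NF54 ring-stage culture at 1% parasitemia and 1% hematocrit. The cultures received a single test-compound dose of 5 μM or 1 μM and were kept at 37 °C for 72 h, in minimal RPMI either plain or enriched with folate (2.2 μM), pABA (7.3 μM), pHBA (7.3 μM), tyrosine (111 μM), phenylalanine (90 μM) and tryptophan. SYBR Green staining gave growth inhibition, expressed against untreated wells, with uninfected erythrocytes serving as the background.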
Take `Cc1nnc(NC(=O)c2cn(-c3ccccc3)nc2-c2ccccc2C)o1`: the growth inhibition was found to be 83.6%.

With `Cc1[nH]c2cc(F)cc(F)c2c(=O)c1-c1ccc(Oc2ccc(OC(F)(F)F)cc2)cc1`, the growth inhibition worked out at 87.3%.

On to `O=C(Nc1cccnc1)c1c(O)c2cccc3c2n(c1=O)CC3`, for which the growth inhibition is 4.63%.

For the molecule `Cc1ccc2cc(C3NC(=O)c4ccccc4N3)c(Cl)nc2c1` (stereo unspecified), the growth inhibition was determined as 95.2%.

For `O=C(NCc1nnc2n1CCCCC2)c1ccc(-c2ccc(F)cc2)o1`, the growth inhibition was below 0%.

With `OC[C@H]1O[C@@H](n2c3ccc(Cl)cc3c3c(-c4cc5ccccc5o4)ncnc32)C(O)[C@H]1O` (stereo partly specified), the growth inhibition is 63.8%.

For `COc1cc(C2=NCCN2)ccc1-c1cn(-c2cccc(C3=NCCN3)c2)nn1`, the growth inhibition was above 100%.

As for `c1ccc(-c2nc(NC3CCCCC3)cc(C3CC3)n2)nc1`, the growth inhibition turned out to be 94.6%.

As for `CCCCN(CCCC)c1c(C#N)cc(S(=O)(=O)Nc2ccccc2)cc1C#N`, the growth inhibition was found to be 39.9%.

For the molecule `Clc1cccc(C(c2ccc(CN3CCNCC3)cc2)n2ccnc2)c1` (stereo unspecified), the growth inhibition is 93.5%.

In the case of `O=C(Nc1nnc(S)s1)c1cc(Br)ccc1Cl`, the growth inhibition was below 0%.

For `O=C(Nc1nc(-c2ccccn2)cs1)c1cncn1-c1ccccc1`, the growth inhibition was 65%.

Turning to `CCOC(=O)NC(=O)c1ccsc1NC(=O)c1nc2ccccc2s1`, the growth inhibition is below 0%.

With `O=C(C(Cc1c[nH]c2ccccc12)NS(=O)(=O)c1ccc(Cl)cc1)N1CCCCC1` (stereo unspecified), the growth inhibition is 96.8%.

With `COc1ccc(C2CC(c3cccs3)=NN2C(=O)c2ccco2)cc1OC` (stereo unspecified), the growth inhibition came to 91.4%.

In the case of `C[C@H]1COc2c(N3CCN(C)CC3)c(F)cc3c(=O)c(C(=O)O)cn1c23`, the growth inhibition is 5.29%.

Regarding `CC(C)=CCC/C(C)=C/CNCCNC1C2CC3CC(C2)CC1C3` (stereo unspecified), the growth inhibition is above 100%.

Turning to `Cn1c(=O)c2c(S(C)(=O)=O)snc2n(C)c1=O`, the growth inhibition was found to be 37.3%.

In the case of `CS(=O)(=O)N1CCC(Cn2nc(Cc3cccc4ccccc34)c3c(N)ncnc32)CC1`, the growth inhibition came to 42.7%.

Consider `CC(C)(C)n1nc(Cc2cccc3ccccc23)c2c(N)ncnc21`, for which the growth inhibition was 39.5%.

Turning to `FC(F)(F)c1nnc2ccc(Cl)nn12`, the growth inhibition is below 0%.

With `Nc1nc(N)c2c3c(sc2n1)CN(Cc1ccccc1)CC3`, the growth inhibition was determined as 60.8%.

In the case of `O=C(NCc1ccco1)N1CCN(Cc2ccc(Cl)s2)CC1`, the growth inhibition is 21%.

With `CC(C(=O)Nc1ccc2oc(-c3ccncc3)nc2c1)c1ccccc1` (stereo unspecified), the growth inhibition is below 0%.

`COc1cccc(-n2nnnc2S(C)(=O)=O)c1`: the growth inhibition stood at 35%.

As for `COC(=O)c1c(NC(=O)c2c(F)c(F)c(F)c(F)c2F)sc2c1CCCCC2`, the growth inhibition was below 0%.

For `Cc1ccccc1C(=O)N1N=C(Nc2ccccc2)SC1(C)C`, the growth inhibition is below 0%.

Take `CCS(=O)(=O)N(Cc1ccco1)Cc1cc2ccc(C)cc2nc1O`: the growth inhibition came to 87.4%.

For `CCN(CC)C(=O)N1CCN(C)CC1`, the growth inhibition is below 0%.

For `O=C(NCc1ccoc1)N1CCN(Cc2ccc3c(c2)OCO3)CC1`, the growth inhibition is below 0%.

For `CN1CCN(c2nccc3nc(-c4ccc(F)c(F)c4)[nH]c23)CC1`, the growth inhibition is above 100%.

Regarding `CC(=O)NCC1CN(c2ccc(-c3ccc(CNCc4cn[nH]n4)cc3)c(F)c2)C(=O)O1` (stereo unspecified), the growth inhibition is 34.6%.

For `N#Cc1ccc(-c2ccc(OCC(N)=O)cc2)cc1`, the growth inhibition was below 0%.

As to `Cc1nc(-c2ccccn2)nc(NCCc2ccc(S(C)(=O)=O)cc2)c1Cl`, the growth inhibition was 8.44%.

In the case of `CC(C)C(Oc1cccc2ccccc12)C(=O)O` (stereo unspecified), the growth inhibition was below 0%.

`CC(C)(C)OC(=O)N1CCC(Cn2nc(-c3cnc4ccccc4c3)c3c(N)ncnc32)CC1`: the growth inhibition was determined as 64.1%.

On to `CC1CCCCN1C(=O)NCCc1coc(-c2ccc(F)cc2)n1` (stereo unspecified), for which the growth inhibition is below 0%.

As to `O=C(COc1cccc(F)c1)Nc1nc(-c2ccccn2)cs1`, the growth inhibition was below 0%.

The same test, now with this note: 5 µM; minimal medium (MM); 72 h.
With `Cc1nnc(NC(=O)c2cn(-c3ccccc3)nc2-c2ccccc2C)o1`, the growth inhibition turned out to be 83.6%.

With `Cc1[nH]c2cc(F)cc(F)c2c(=O)c1-c1ccc(Oc2ccc(OC(F)(F)F)cc2)cc1`, the growth inhibition is above 100%.

Molecule `O=C(Nc1cccnc1)c1c(O)c2cccc3c2n(c1=O)CC3` returned a growth inhibition below 0%.

`Cc1ccc2cc(C3NC(=O)c4ccccc4N3)c(Cl)nc2c1` (stereo unspecified) came in with a growth inhibition of 88.5%.

The molecule `O=C(NCc1nnc2n1CCCCC2)c1ccc(-c2ccc(F)cc2)o1` displayed a growth inhibition below 0%.

Take `OC[C@H]1O[C@@H](n2c3ccc(Cl)cc3c3c(-c4cc5ccccc5o4)ncnc32)C(O)[C@H]1O` (stereo partly specified): the growth inhibition is 30%.

As for `COc1cc(C2=NCCN2)ccc1-c1cn(-c2cccc(C3=NCCN3)c2)nn1`, the growth inhibition was 88.7%.

With `c1ccc(-c2nc(NC3CCCCC3)cc(C3CC3)n2)nc1`, the growth inhibition came out at 93.6%.

With `CCCCN(CCCC)c1c(C#N)cc(S(=O)(=O)Nc2ccccc2)cc1C#N`, the growth inhibition was 35.7%.

The molecule `Clc1cccc(C(c2ccc(CN3CCNCC3)cc2)n2ccnc2)c1` (stereo unspecified) displayed a growth inhibition of 91.5%.

Take `O=C(Nc1nnc(S)s1)c1cc(Br)ccc1Cl`: the growth inhibition was below 0%.

`O=C(Nc1nc(-c2ccccn2)cs1)c1cncn1-c1ccccc1`: the growth inhibition was below 0%.

For the molecule `CCOC(=O)NC(=O)c1ccsc1NC(=O)c1nc2ccccc2s1`, the growth inhibition is below 0%.

In turn, `O=C(C(Cc1c[nH]c2ccccc12)NS(=O)(=O)c1ccc(Cl)cc1)N1CCCCC1` (stereo unspecified) registered a growth inhibition of 88.7%.

Molecule `COc1ccc(C2CC(c3cccs3)=NN2C(=O)c2ccco2)cc1OC` (stereo unspecified) gave a growth inhibition of 93.4%.

Molecule `C[C@H]1COc2c(N3CCN(C)CC3)c(F)cc3c(=O)c(C(=O)O)cn1c23` yielded a growth inhibition of 15.8%.

`CC(C)=CCC/C(C)=C/CNCCNC1C2CC3CC(C2)CC1C3` (stereo unspecified): the growth inhibition was 91.3%.

Take `Cn1c(=O)c2c(S(C)(=O)=O)snc2n(C)c1=O`: the growth inhibition was determined as 23.5%.

`CS(=O)(=O)N1CCC(Cn2nc(Cc3cccc4ccccc34)c3c(N)ncnc32)CC1`: the growth inhibition was 17.6%.

Take `CC(C)(C)n1nc(Cc2cccc3ccccc23)c2c(N)ncnc21`: the growth inhibition amounted to 29.5%.

`FC(F)(F)c1nnc2ccc(Cl)nn12` came in with a growth inhibition of 8.78%.

In turn, `Nc1nc(N)c2c3c(sc2n1)CN(Cc1ccccc1)CC3` showed a growth inhibition of 91.9%.

The molecule `O=C(NCc1ccco1)N1CCN(Cc2ccc(Cl)s2)CC1` yielded a growth inhibition of 5.16%.

`CC(C(=O)Nc1ccc2oc(-c3ccncc3)nc2c1)c1ccccc1` (stereo unspecified) showed a growth inhibition below 0%.

`COc1cccc(-n2nnnc2S(C)(=O)=O)c1` showed a growth inhibition of 8.78%.

On to `COC(=O)c1c(NC(=O)c2c(F)c(F)c(F)c(F)c2F)sc2c1CCCCC2`, for which the growth inhibition was below 0%.

In the case of `Cc1ccccc1C(=O)N1N=C(Nc2ccccc2)SC1(C)C`, the growth inhibition was determined as 5.01%.

Regarding `CCS(=O)(=O)N(Cc1ccco1)Cc1cc2ccc(C)cc2nc1O`, the growth inhibition came out at 94.5%.

The molecule `CCN(CC)C(=O)N1CCN(C)CC1` yielded a growth inhibition below 0%.

On to `O=C(NCc1ccoc1)N1CCN(Cc2ccc3c(c2)OCO3)CC1`, for which the growth inhibition is below 0%.

With `CN1CCN(c2nccc3nc(-c4ccc(F)c(F)c4)[nH]c23)CC1`, the growth inhibition worked out at 91.1%.

As for `CC(=O)NCC1CN(c2ccc(-c3ccc(CNCc4cn[nH]n4)cc3)c(F)c2)C(=O)O1` (stereo unspecified), the growth inhibition is below 0%.

`N#Cc1ccc(-c2ccc(OCC(N)=O)cc2)cc1` returned a growth inhibition below 0%.

The molecule `Cc1nc(-c2ccccn2)nc(NCCc2ccc(S(C)(=O)=O)cc2)c1Cl` came in with a growth inhibition below 0%.

As for `CC(C)C(Oc1cccc2ccccc12)C(=O)O` (stereo unspecified), the growth inhibition is 0.0991%.

`CC(C)(C)OC(=O)N1CCC(Cn2nc(-c3cnc4ccccc4c3)c3c(N)ncnc32)CC1`: the growth inhibition turned out to be 52.3%.

`CC1CCCCN1C(=O)NCCc1coc(-c2ccc(F)cc2)n1` (stereo unspecified): the growth inhibition is below 0%.

In turn, `O=C(COc1cccc(F)c1)Nc1nc(-c2ccccn2)cs1` registered a growth inhibition below 0%.
